Data published in PubChem BioAssay AID1159580 (chemical genetic matrix, 2015).
The campaign covered roughly 5,500 compounds. About 2,000 (36%) were called active. Roughly 18% stayed inconclusive and do not appear here. Rule as the data show it: active = normalized growth mostly below about 0.91 (no sharp cut-off); inconclusive = no clear call, values can overlap the other calls; inactive = mostly above about 0.92. This is one part of the list.

Test: chemical genetic growth profiling, strain panel (AID 1159580);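 also: tested at 20 µM; growth read once vehicle control cultures reached saturation at 30 °C; 1 = growth at the plate median or of vehicle wells; lower values mean less growth of the strain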
Conditions: S. cerevisiae deletion strains, growth OD
[1] = locus YAL040C, strain CLN3, hits give low values
[2] = locus YCL061C, strain MRC1 (second series), hits give low values
[3] = locus YDR150W, strain NUM1, hits give low values
[4] = locus YDR363W, strain ESC2, hits give low values
[5] = locus YGR078C, strain PAC10, hits give low values
[6] = locus YMR263W, strain SAP30, hits give low values
[7] = locus YMR307W, strain GAS1, hits give low values
[8] = locus YNL175C, strain NOP13, hits give low values
[9] = locus YNL197C, strain WHI3, hits give low values
[10] = locus YOR083W, strain WHI5 (second series), hits give low values

Measured: normalized growth

O=c1cc(O)cc(/C=C/c2ccc(O)c(O)c2)o1
inactive: locus YAL013W, strain DEP1, hits give low values 0.981 | [1] 0.986 | [2] 0.988 | [3] 0.978 | [4] 0.995 | locus YER002W, strain NOP16, hits give low values 0.999 | [5] 0.985 | locus YGR229C, strain SMI1, hits give low values 0.966 | locus YJR075W, strain HOC1, hits give low values 0.988 | [6] 1 | [7] 1.01 | [8] 0.988 | [9] 0.986 | locus YNL224C, strain SQS1, hits give low values 1.02 | [10] 0.975 | locus YPL055C, strain LGE1, hits give low values 0.978

COc1cc(O)cc(/C=C/c2ccccc2)c1
active: locus YBR021W, strain FUR4, hits give low values 0.833 | locus YCL029C, strain bik1, hits give low values 0.9 | locus YDL035C, strain GPR1, hits give low values 0.665 | locus YDL074C, strain BRE1, hits give low values 0.61 | locus YDL101C, strain DUN1, hits give low values 0.835 | locus YDL134C, strain PPH21, hits give low values 0.697 | locus YDL185W, strain tfp1, hits give low values 0.881 | locus YDL192W, strain arf1, hits give low values 0.692 | locus YDR101C, strain arx1, hits give low values 0.858 | locus YDR162C, strain NBP2, hits give low values 0.618 | locus YDR318W, strain mcm21, hits give low values 0.805 | locus YDR502C, strain sam2, hits give low values 0.748 | locus YEL061C, strain CIN8, hits give low values 0.856 | locus YER110C, hits give low values 0.866 | locus YER155C, strain BEM2, hits give low values 0.753 | locus YGL078C, strain dbp3, hits give low values 0.765 | locus YGL086W, strain mad1, hits give low values 0.803 | locus YGL248W, strain PDE1, hits give low values 0.748 | locus YGR135W, strain pre9, hits give low values 0.713 | locus YGR252W, strain gcn5, hits give low values 0.519 | locus YHR030C, strain SLT2, hits give low values 0.795 | locus YHR079C, strain IRE1 (second series), hits give low values 0.89 | locus YHR129C, strain ARP1, hits give low values 0.768 | locus YHR200W, strain rpn10, hits give low values 0.907 | locus YIL066C, strain RNR3, hits give low values 0.859 | locus YIR030C, strain dcg1, hits give low values 0.907 | locus YJL095W, strain BCK1, hits give low values 0.46 | locus YJL187C, strain SWE1 (second series), hits give low values 0.721 | locus YJR043C, strain POL32, hits give low values 0.85 | locus YKL009W, strain mrt4, hits give low values 0.742 | locus YKL085W, strain MDH1 (second series), hits give low values 0.913 | locus YKL085W, strain MDH1, hits give low values 0.913 | locus YKL190W, strain CNB1, hits give low values 0.839 | locus YKR001C, strain vps1, hits give low values 0.425 | locus YLR039C, strain RIC1, hits give low values 0.507 | locus YLR058C, strain SHM2, hits give low values 0.784 | locus YLR262C, strain YPT6, hits give low values 0.381 | locus YLR330W, strain CHS5, hits give low values 0.715 | locus YLR342W, strain FKS1 (second series), hits give low values 0.601 | locus YLR418C, strain cdc73, hits give low values 0.456 | locus YML032C, strain rad52, hits give low values 0.795 | locus YML124C, strain tub3, hits give low values 0.914 | locus YMR223W, strain ubp8, hits give low values 0.805 | [6] 0.768 | [7] 0.59 | locus YNL067W, strain RPL9B, hits give low values 0.721 | locus YNL233W, strain BNI4, hits give low values 0.67 | locus YNL250W, strain rad50, hits give low values 0.887 | locus YNL271C, strain bni1, hits give low values 0.855 | locus YNL298W, strain CLA4, hits give low values 0.802 | locus YNL307C, strain MCK1, hits give low values 0.513 | locus YNR052C, strain pop2, hits give low values 0.855 | locus YOL147C, strain pex11, hits give low values 0.824 | locus YOR061W, strain CKA2, hits give low values 0.885 | locus YOR069W, strain VPS5, hits give low values 0.807 | locus YOR136W, strain idh2, hits give low values 0.899 | locus YOR144C, strain elg1, hits give low values 0.918 | locus YOR184W, strain ser1, hits give low values 0.666 | locus YPR119W, strain clb2, hits give low values 0.924 | locus YPR163C, strain tif3, hits give low values 0.682 | locus YPR167C, strain met16, hits give low values 0.809 | strain wtn01, hits give low values 0.789
inactive: locus YBR229C, strain ROT2, hits give low values 0.97 | [3] 0.954 | locus YDR388W, hits give low values 0.966 | locus YER167W, strain BCK2, hits give low values 0.94 | locus YHR094C, strain hxt1, hits give low values 0.946 | locus YIL073C, strain SPO22, hits give low values 0.809 | locus YIL125W, strain kgd1, hits give low values 0.94 | locus YJL134W, strain LCB3, hits give low values 0.976 | locus YJL168C, strain set2, hits give low values 0.954 | locus YKL068W, hits give low values 0.954 | locus YLR102C, strain apc9, hits give low values 0.942 | locus YLR268W, strain sec22, hits give low values 0.909 | locus YLR371W, strain rom2, hits give low values 0.949 | locus YML016C, strain PPZ1, hits give low values 0.924 | locus YMR078C, strain ctf18, hits give low values 0.938 | locus YOL012C, strain htz1 1.06 | locus YOR316C, strain cot1, hits give low values 0.949 | locus YPR141C, strain kar3, hits give low values 0.95

Oc1cc(O)cc(/C=C/c2ccc(O)c(O)c2)c1
inactive: [1] 1.01 | [2] 0.992 | [4] 0.955 | [6] 1.01 | [7] 0.979 | [9] 1 | locus YNL322C, strain KRE1, hits give low values 0.989 | [10] 0.993
active: [5] 0.691 | [8] 0.71
